In the library only some 1.1% were active in any assay of this set; here they are far more common.
bovine MsrA act = activators of bovine methionine sulfoxide reductase A; activation, % at 10.6 µM; AID 602163; actives 0.3% (n = 360,000); purified bovine MsrA, absorbance read-out; in the data active = activation above about 7.5%;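 note: 0% = vehicle and 100% = reference activator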
MsrA inhibitor = inhibits bovine methionine sulfoxide reductase A; purified bovine MsrA, absorbance read-out; inhibition, % at 15.5 µM; actives 0.75% (n = 360,000); in the data active = inhibition above about 4.5%;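 note: 0% = vehicle wells with enzyme and 100% = reference inhibitor wells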
PKA-R1A activ = activators of PKA-R1A complex; activation, % at 11.4 µM; actives 0.083% (n = 340,000); AID 504707; PKA-R1A dissociation, Cy5-IP20 fluorescence polarization; scaled: DMSO 0%, 113 µM cGMP 100%;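 active = percent activation above the mean of all tested compounds plus 3 SD, cut at about 19% in these data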;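 note: higher means more PKAc released from R1A so a rise in polarization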
PKA-R2B activ = PKA-R2B complex activation. AID 504700. actives 0.079% (n = 340,000). P22694+P31323. activation, % at 11.4 µM. PKA-R2B holoenzyme dissociation, Cy5-IP20 fluorescence polarization; R2B truncated from residue 108, S112A mutant; 0% DMSO only, 100% 113 µM cGMP;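 active = activation above a cutoff set at the mean over all compounds plus 3 SD, cut at about 18% in these data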;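 note: higher means more holoenzyme dissociation and a rise in polarization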
Target sequence (P31323 whole entry, looked up, other chains not shown, the tested form may be a part): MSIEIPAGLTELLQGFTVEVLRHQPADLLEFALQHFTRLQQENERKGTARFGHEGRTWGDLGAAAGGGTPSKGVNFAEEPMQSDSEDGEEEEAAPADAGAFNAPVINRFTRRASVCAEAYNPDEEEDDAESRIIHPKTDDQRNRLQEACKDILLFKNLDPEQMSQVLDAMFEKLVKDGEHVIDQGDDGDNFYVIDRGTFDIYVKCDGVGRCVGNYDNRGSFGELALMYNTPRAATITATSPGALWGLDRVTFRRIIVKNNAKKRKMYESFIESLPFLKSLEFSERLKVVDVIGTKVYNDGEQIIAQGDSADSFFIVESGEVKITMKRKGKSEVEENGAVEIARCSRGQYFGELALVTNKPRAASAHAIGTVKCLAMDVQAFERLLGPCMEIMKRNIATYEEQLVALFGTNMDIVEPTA
The depositor's hits bear a star; x = not tested or not shown.

SMILES	bovine MsrA act	MsrA inhibitor	PKA-R1A activ	PKA-R2B activ
COc1ccc(CCNC(=O)c2ccc(NS(=O)(=O)c3c(C)noc3C)cc2)cc1OC	-4	1	-7	2
CCC(C(=O)NC1CCCC1)n1c(C2CCCC2)nc2ccccc21 (stereo unspecified)	x	-1	x	x
CC(/C=N/NC(=O)c1ccncc1)=C\c1ccccc1	-8	5.2*	-10	-1
Cc1csc(SCC(=O)Nc2cc(S(=O)(=O)N(C)C)ccc2C)n1	-3	0	-3	2
FC(F)c1nc2ccccc2[nH]1	-7	-1	-2	0
CCOC(=O)CCNC(=O)N1CCC(CCOc2ccccc2)(C(=O)OCC)CC1	-1	1	-7	-6
Cc1ccc(-c2ccc(/C=N/n3cnnc3)o2)cc1	-2	4	-3	2
CC(C)C(=O)Nc1ccc(S(=O)(=O)Nc2nccc(/C=C/c3ccccc3)n2)cc1	-4	4.6*	3	1
COc1cc(/C=N/Nc2nc3ccccc3o2)cc(OC)c1O	-13	4.6*	-7	-4
Cc1ccc(/C=C2\SC(N3CCCC3)=NC2=O)cc1	x	4.6*	x	x
Cc1ccc(N2CC(C(=O)N/N=C/c3sccc3C)CC2=O)cc1 (stereo unspecified)	-2	4.6*	-8	-4
COc1cccc(C(=O)N[C@H](C(=O)N2CCC[C@H]2C(=O)NC2CCCC2)C2CCCCC2)c1	x	0	x	x
CCCCNC(=O)CCSc1nc2nc(C)cc(C)n2n1	8.0*	x	-4	5
O=C(N/C(=C/c1ccc(Br)cc1)C(=O)N1CCOCC1)c1ccco1	-3	1	-12	-3
O=C(COC(=O)c1cc(-c2cccs2)nc2ccccc12)NCc1ccco1	-2	0	-5	-2
CCCc1cc2c(O)ccc(O)c2c(=O)o1	x	0	x	x
Cc1ccc(C)c(-n2sc3ccc(F)cc3c2=O)c1	13*	1	0	-8
NC(Cc1ccccc1)c1csc(NC(=O)c2cccc(OC(F)(F)F)c2)n1 (stereo unspecified)	1	0	x	x
COC(=O)C1(F)C(=O)NC(=O)NC1OC (stereo unspecified)	x	0	x	x
O=C(Oc1ccc2c(-c3ccccc3)cc(=O)oc2c1)C1CCCCC1	-5	19*	-1	3
CCN(CC)S(=O)(=O)c1ccc(N=Nc2c(C)[nH]n(C(N)=S)c2=O)cc1	-12	4.5*	1	-2
Cc1ccccc1OS(=O)(=O)c1cn(C)c(=O)n(C)c1=O	1	0	8	0
Cc1cc(C(=O)Nc2nnc(-c3ccccc3)s2)no1	-8	4.6*	-2	-7
Nc1ccn([C@@H]2O[C@H](C(=O)N[C@H](Cc3ccccc3)C(=O)N3CCN(C(=O)N4CCCCC4)CC3)[C@@H](O)[C@H]2O)c(=O)n1	x	0	x	x
CC(C)C1S/C(=N/N=C/c2ccco2)NC1=O (stereo unspecified)	0	4.7*	1	-9
SMILES	bovine MsrA act	MsrA inhibitor	PKA-R1A activ	PKA-R2B activ
COC(=O)c1ccc2c(c1O)C(=O)c1ccccc1C2=O	9.3*	0	-4	-3
O=C(N[C@@H](Cc1cccnc1)C(=O)N1CCC[C@H]1C(=O)NC1CCCC1)c1ccc(Cl)c(Cl)c1	x	0	x	x
COc1ccc(/C=C/C(=O)Nc2nonc2NC(C)=O)cc1	-7	4.6*	0	8
COc1ccc(-n2sc3ccc(F)cc3c2=O)cc1	12*	0	-4	0
Cc1cc(C(=O)N/N=C/c2ccc[nH]2)no1	-9	5	-2	0
CCN(/N=C/c1ccc(Cl)cc1)c1cc(=O)n(C)c(=O)[nH]1	-6	3	1	-4
O=C(C[C@@H]1C[C@@H]2c3cc(NC(=O)c4ccc5c(c4)OCO5)ccc3O[C@@H]2[C@@H](CO)O1)NCc1cccnc1	x	1	x	x
Clc1ccc(-c2nnnn2-c2ccc(Cl)c(Cl)c2)cc1Cl	-2	16*	-1	8
O=C(O)CSc1cccc[n+]1[O-]	5	1	-2	-2
O=C(N/N=C/c1ccc[nH]1)c1ccccc1O	-5	4	-10	-9
Clc1cccc(-c2ccc(/C=N/n3cnnc3)o2)c1	-12	4.6*	-8	-7
COCCn1c(=NC(=O)CSCC(=O)NC2CCCCC2)sc2cc(OC)ccc21	-10	1	-3	12
Cc1c(CC(=O)NCC(=O)O)c(=O)oc2cc3c(cc12)CCC(C)(C)O3	-4	4.6*	-1	8
CCOC(=O)c1c(C)c(C(=O)NC(C)COC)c(C)n1CC (stereo unspecified)	0	x	5	9
OC(c1ccccc1)(c1ccccc1)C1CCN(CCCOc2ccc(-c3ccncc3)cc2)CC1	x	1	x	x
Cc1cc(C)c(S(=O)(=O)/N=C2/C=C(SCC(=O)O)C(=O)c3ccccc32)cc1C	9.4*	x	1	-9
CC(C)(C)n1nc(C2CC2)cc1NC(=O)Nc1ccccc1	x	1	x	x
CCOC(=O)c1nnn(-c2nonc2N)c1CSc1ccccn1	8.0*	-1	-7	12
CCOc1cc(N2CCOCC2)c(OCC)cc1NC(=O)COc1ccccc1[N+](=O)[O-]	0	-1	2	-6
COc1ccc(NC(=O)c2cc3c(COC(C)=O)cnc(C)c3oc2=Nc2cccc(C(=O)O)c2)c(OC)c1	-13	x	19*	-3
C[C@@H](NS(=O)(=O)c1c(F)cccc1F)c1ccccc1	x	1	x	x
COc1ccc(OC)c(/C=N\NC(=O)c2ccc(-c3ccccc3)cc2)c1	-5	1	2	-4
COCc1cc(Sc2cccc(Cl)c2Cl)nc(-c2ccccc2)n1	23*	-1	-6	11
Cc1cccc(/C=N/NC(=O)c2ccccc2OCc2cccc(Br)c2)n1	1	0	-7	-3
Cc1cc(C)c(S(=O)(=O)N2CCCCC2)c(C)c1N(C)S(=O)(=O)c1ccccc1	9.7*	0	3	-4
SMILES	bovine MsrA act	MsrA inhibitor	PKA-R1A activ	PKA-R2B activ
Cc1ccc(C2NC(=O)c3[nH]nc(-c4ccccc4)c32)cc1 (stereo unspecified)	x	0	x	x
COCc1cc(C)nc(OCC(=O)N/N=C/c2ccc(O)cc2O)c1C#N	-3	4.5*	-5	1
O[C@@H]1CN(C2CCN(Cc3ccccc3)CC2)CC[C@H]1N1CCCCCC1	0	0	-6	3
COc1ccc(/C=C/C(=O)Nc2nc(C)cc(C)n2)cc1OC	-6	4.9*	7	0
Nc1[nH]c(C(=O)c2ccccc2)c(-c2ccc3c(c2)OCO3)c1C(=O)NCCc1c[nH]c2ccccc12	x	1	x	x
Cc1snc(S(=O)(=O)/C(C#N)=N/Nc2ccc(C(F)(F)F)cc2)c1C#N	1	4.6*	-1	-7
COc1ccccc1-c1cc(C(F)(F)F)n2ncc(S(=O)(=O)c3ccccc3)c2n1	-11	9.4*	-5	-11
O=C(Cc1cccs1)N/N=C/C=C/c1ccccc1[N+](=O)[O-]	-11	1	x	x
N=C(N)N=Nc1c(O)[nH]c2ccc(Br)cc12	-1	4.6*	4	-3

From PubChem BioAssay
